# Tg IFNy HTS: blocks Toxoplasma gondii growth in the presence of IFN-gamma. hit rate 3.8% among 69,000. activity change, negative = inhibition, % (no concentration beside the values). AID 1259416. Toxoplasma gondii growth in IFN-gamma-treated host cells; stronger effect = lower value; in the data active means activity change below about -70%, passing the limit was not always enough;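 further: host cells are HeLa cells infected with Toxoplasma gondii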
# The depositor's hits bear a star; i = inactive; ! = not confirmed by another sample. This is one part of a sample in which hits are shown more often than they occur.
SMILES,Tg IFNy HTS
C[C@@]1(CO)[C@H](O)CC[C@@]2(C)[C@H]1CC[C@H]1C[C@@H]3C[C@@]12CC[C@]3(O)CO,-86*
CC(=O)OCC(=O)[C@H]1CC[C@H]2[C@@H]3CC[C@H]4C[C@H](O)CC[C@]4(C)[C@H]3C(=O)C[C@]12C,2
Cc1cc(-c2cnc(N3CC4CC(C3)c3cccc(=O)n3C4)nc2-c2cccs2)on1 (stereo not given),-2
Cc1cc(CN2CCC3(CCN(C)C3)CC2)no1,-6
C=CCN1CC[C@@H]2[C@@H]1CCN2C(=O)c1cncc(C)c1,-98*
C=CCN1CCN(Cc2cnn(C)c2)Cc2cccnc21,-44
O=C(NC1CCCCCC1)c1cc2cccnc2n(Cc2ccc(Cl)cc2)c1=O,-9
Cc1noc(C)c1CN1CC[C@H]2[C@@H]1CCN2CC(C)C,1
C=CCN1CCN(c2ncc(F)cn2)Cc2ccc(C)nc21,37
CC(C)CN1CCC2(COCc3cnc(N(C)C)nc32)C1 (stereo not given),6
O=C(NCCc1c[nH]c2ccccc12)c1cc2cccnc2n(Cc2ccccc2)c1=O,60
CCC(C)NC(=O)c1cc2cccnc2n(Cc2ccccc2)c1=O (stereo not given),9
CC1(C)C2CC(=O)[C@]3(C)C(CC[C@@]4(C)[C@H](c5ccoc5)OC(=O)[C@H]5O[C@]543)[C@@]2(C)C(=O)C[C@H]1O (stereo not given in full),6
Cc1cccc(NC(=O)c2c(O)c3cccnc3n(Cc3ccccc3)c2=O)c1,139
O=C(NCCC1=CCCCC1)c1cc2cccnc2n(Cc2ccccc2)c1=O,-44
Cn1cc(C(=O)C(=O)N[C@H]2CN3CCC2CC3)c2ccccc21,-80*!
C=CCN1CC[C@@H]2OCC[C@]2(C(=O)NCCc2ccccn2)C1,-14
Cc1ccc(N2CCO[C@@H]3CN(CCO)CC[C@H]3C2)nn1,-1
O=C(NCCc1ccccc1)c1cc2cccnc2n(Cc2ccccc2)c1=O,29
CO[C@H]1CCC(O[C@H]2CC([C@]3(C)CC[C@]4(C[C@H](O)[C@@H](C)[C@@H]([C@@H](C)/C=C(\C)C(=O)[C@H](C)C[C@H](C)C(=O)O)O4)O3)O[C@]3(O[C@@H](C4O[C@@](O)(CO)[C@H](C)C[C@@H]4C)C[C@@H]3C)[C@@H]2C)O[C@@H]1C (stereo not given in full),-78*
O=C(Nc1ccccc1)c1cc2cccnc2n(Cc2ccccc2F)c1=O,81
CCn1cc(C(=O)c2ccc(F)cc2)c2ccnc(Cl)c21,-66
O=C(O)CN1C2COCC1CC(Oc1cccnc1)C2 (stereo not given),2
COc1ccc(CNC(=O)c2cc3cccnc3n(Cc3ccc(Cl)cc3)c2=O)cc1,-113*
Cc1ccc(NC(=O)c2c(O)c3cccnc3n(Cc3ccccc3)c2=O)cc1F,30
SMILES,Tg IFNy HTS
CN(C)CCNC(=O)c1cc2cccnc2n(Cc2ccc(F)cc2)c1=O,-40
O=C(O)c1cccnc1CN1CCCCC1c1cccnc1 (stereo not given),-7
O=C(Nc1ccc(F)cc1)c1cc2cccnc2n(Cc2ccccc2F)c1=O,101
COc1cc2cc(c1Cl)N(C)C(=O)C[C@H](OC(=O)C(C)C)[C@]1(C)O[C@H]1[C@H](C)[C@@H]1C[C@@](O)(NC(=O)O1)[C@H](OC)/C=C/C=C(/C)C2,-80*
COc1ccc(C[C@H]2NC[C@H](O)[C@H]2OC(C)=O)cc1,-75*
CC(=O)Nc1ccccc1NC(=O)CNC(C)Cc1ncccc1C (stereo not given),-33
COCC(=O)N1CC[C@@]2(CN(C)C[C@@H]2COCc2ccccn2)C1,4
CC(C)(C)c1cc(C=C(C#N)C#N)cc(C(C)(C)C)c1O,-80*
Fc1cnc(N2CCN(CC3CC3)c3ncccc3C2)nc1,i
C[C@@H]1CN(Cc2ccc(F)cc2)CCN1C(=O)COc1ccc(Cl)cc1NC(N)=O,-66
CN1CCC2(CCCN2C(=O)c2ccno2)CC1,47
CO[C@@H]1C(O)[C@H](O[C@H]2CC[C@@]3(C=O)[C@H](CC[C@@H]4[C@@H]3CC[C@]3(C)[C@@H](C5=CC(=O)OC5)CC[C@]43O)C2)OC(C)[C@@H]1O (stereo not given in full),-75*
FC1(F)CCN(Cc2cccs2)CC12CCN(c1ncccn1)C2 (stereo not given),-2
c1ccc(OCC2COCCC23CCNCC3)nc1 (stereo not given),4
Oc1ccc2c3c1O[C@H]1c4[nH]c5c(c4C[C@@]4(O)[C@@H](C2)N(CC2CC2)CC[C@]314)C[C@@]1(O)[C@H]2Cc3ccc(O)c4c3[C@@]1(CCN2CC1CC1)[C@H]5O4,12
Cc1ccccc1CNC(=O)c1c(O)c2cccnc2n(Cc2ccccc2)c1=O,-119*
Cc1cccc(NC(=O)c2c(O)c3cccnc3n(Cc3ccccc3)c2=O)c1C,15
CN1CC2(CCN(CC(=O)NCc3ccccn3)C2)OC1=O (stereo not given),-3
O=C(O)CN1CC2CC1CN(Cc1ccoc1)C2 (stereo not given),15
O=C(NCc1cccs1)c1cc2cccnc2n(Cc2ccc(Cl)cc2)c1=O,51
Cc1ccc(NC(=O)c2c(O)c3cccnc3n(Cc3ccccc3)c2=O)cc1,315
